# Autofluor counter – compound fluorescence in toxin protease inhibitor counterscreen; 360,000 tested, 3.1% active; compound autofluorescence counterscreen, microsphere flow cytometry; hits give high values; AID 624483; fluorescence intensity (test concentration not listed); in the data active means fluorescence intensity above about 16000; inconclusive means no clear call, values can overlap the other calls
# BoNT F protease – BoNT/F light chain protease inhibitors, primary screen, biochemical, flow cytometry, MLPCN library | Multiplex microsphere protease cleavage assay | inhibition, % at 10 µM | 360,000 tested, 0.22% active | Botulinum neurotoxin type F light chain protease (Clostridium botulinum); in the data active means inhibition above about 35%, passing the limit was not always enough; inconclusive means no clear call, values can overlap the other calls; further: plate controls were buffer without enzyme for full effect and enzyme alone for no effect
# Anthrax LF prot – Bacillus anthracis LF protease inhibitors, primary screen, biochemical, multiplex microsphere, MLPCN library. Lethal factor (Bacillus anthracis), P15917. multiplex microsphere protease cleavage assay. inhibition, % at 10 µM. 360,000 tested, 0.12% active. AID 588501, 2011; further: plate controls were buffer without enzyme for full effect and enzyme alone for no effect
# Target sequence (P15917 whole entry, looked up): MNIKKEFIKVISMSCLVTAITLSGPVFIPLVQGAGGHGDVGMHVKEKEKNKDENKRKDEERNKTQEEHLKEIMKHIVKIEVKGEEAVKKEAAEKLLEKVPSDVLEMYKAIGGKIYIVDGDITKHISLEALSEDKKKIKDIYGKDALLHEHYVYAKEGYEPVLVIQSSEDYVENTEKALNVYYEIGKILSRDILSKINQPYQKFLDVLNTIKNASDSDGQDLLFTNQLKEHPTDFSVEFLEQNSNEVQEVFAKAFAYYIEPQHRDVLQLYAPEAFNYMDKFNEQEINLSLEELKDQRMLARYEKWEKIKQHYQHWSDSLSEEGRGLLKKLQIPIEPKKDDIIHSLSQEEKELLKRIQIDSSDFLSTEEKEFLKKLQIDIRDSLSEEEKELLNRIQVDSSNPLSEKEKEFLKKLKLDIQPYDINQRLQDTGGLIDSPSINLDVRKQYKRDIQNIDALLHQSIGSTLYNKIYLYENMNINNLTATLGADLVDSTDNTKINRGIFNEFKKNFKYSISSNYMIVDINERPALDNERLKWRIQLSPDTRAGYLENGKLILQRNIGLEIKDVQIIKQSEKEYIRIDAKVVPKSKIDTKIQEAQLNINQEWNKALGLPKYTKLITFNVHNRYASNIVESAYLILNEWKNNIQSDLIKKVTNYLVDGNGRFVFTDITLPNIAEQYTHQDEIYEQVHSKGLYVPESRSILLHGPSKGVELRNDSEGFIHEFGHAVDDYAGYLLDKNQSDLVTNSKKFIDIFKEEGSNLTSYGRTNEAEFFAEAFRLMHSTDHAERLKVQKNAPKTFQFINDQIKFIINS
# BoNT A protease – BoNT/A light chain protease inhibitors, primary screen, biochemical, flow cytometry, MLPCN library | multiplex microsphere protease substrate cleavage | inhibition, % at 10 µM | Botulinum neurotoxin type A light chain protease (Clostridium botulinum A str. ATCC 3502) | 360,000 tested, 0.17% active; further: plate controls were buffer without enzyme for full effect and enzyme alone for no effect
# * marks the source's active call; other numbers are inactive results; ? = inconclusive; ! = repeats disagree. Sampled rows, rich in hits. Any-hit rate of the full collection: about 3.5%. Unless noted, no stated cut-off is given here; in the data, active means inhibition above about 30%; inconclusive means no clear call, values can overlap the other calls; inactive means below that.
SMILES,Autofluor counter,BoNT F protease,Anthrax LF prot,BoNT A protease
COc1ccc(-c2cccc(NC(=O)COc3ccc(Cl)cc3)c2)nn1,4259,0,1,0
COc1ccc(S(=O)(=O)N2CCCCC2)cc1NC(=O)CCNC(=O)c1ccc(Br)cc1,4439,-5,-1,-1
C=CCn1c(SCC(=O)Nc2ccccc2OC)nnc1-c1ccccn1,16901*,-1,-1,-1
CC(C(=O)c1ccc(Cl)cc1Cl)n1cncn1 (stereo not drawn),4175,2,-4,0
Cc1nc(C(=O)Nc2cc(Cl)ccc2Cl)nn1-c1cc(OC(C)C)c(Cl)cc1Cl,24341*,1,-1,-1
Cc1ccc(C)n1-c1ccc(N2CCOCC2)nc1,22547*,-10,-4,0
CCOC(=O)C1=CNS(=O)(=O)NC1c1ccc(C[C@H](NC(=O)CNC(=O)CCc2ccccc2)C(N)=O)cc1 (stereo partly drawn),2892,-4,-4,0
O=C(Nc1ccc2c(c1)OCCO2)C1CCN(S(=O)(=O)c2ccc3c(c2)OCCO3)CC1,21484*,-2,-1,2
O=C(Oc1ccccc1C(=O)Nc1ccccc1)c1ccc(Br)c([N+](=O)[O-])c1,2466,-2,-1,0
Cc1cc2ncn(/N=C/c3ccc(-c4ccccc4)o3)c2cc1C,21563*,3,0,2
COC(=O)C1=C(C)NC(=O)NC1c1ccc2ccccc2c1 (stereo not drawn),3936,8,-18,-3
Cc1cc2n(c(=O)c1C#N)CCCN2c1ccccc1,16496*,-3,0,0
Cc1nn(C)cc1/C=N/NC(=O)Cn1nccc1C,7395,-1,-1,0
O=c1oc2cc(OCc3nn[nH]n3)ccc2c2c1CCCC2,18827*,12,-5,7
COC(=O)C1=C(C)OC(N)=C(C#N)C1c1ccccc1F (stereo not drawn),10345,-4,-3,0
CC(C)C(NC(=O)c1cccs1)c1nnc(SCC(=O)Nc2nccs2)n1C (stereo not drawn),21406*,5,-4,4
COc1ccc(CCNC(=O)CSc2ncn[nH]2)cc1,19819*,5,-9,6
CCN1CCN(C(=O)c2ccc(Cl)c(S(=O)(=O)N(C)c3ccccc3)c2)CC1,?,-3,-2,4
O=C(N/N=C/c1cccnc1)c1cc(O)c(O)c(O)c1,3773,-37,0,-4
Cc1cc(C)nc(N2CCC(C(=O)Nc3ccc4c(c3)CCC4)CC2)n1,21599*,2,1,2
O=S(=O)(c1ccccc1)N(CC(F)(F)F)c1ccc(C(O)(C(F)(F)F)C(F)(F)F)cc1,3557,0,1,0
COc1ccc(S(=O)(=O)Nc2c(C(=O)O)[nH]c3ccccc23)cc1,5024,2,1,0
CCOC(=O)c1[nH]c2ccccc2c1NC(C)=O,4394,2,-3,0
c1ccc(CNn2nnnc2-c2ccccc2)cc1,19323*,0,1,1
COC(=O)c1cc(OC)c(OC)cc1NC(=S)N1CCN(C)CC1,10029,-4,1,-1
SMILES,Autofluor counter,BoNT F protease,Anthrax LF prot,BoNT A protease
CSc1nc(N)nc(SCC(=O)C23CC4CC(CC(C4)C2)C3)c1C#N,19688*,-3,-4,-1
Cc1ccc(C(=O)OCC(=O)NC2CCCc3ccccc32)o1 (stereo not drawn),3082,-3,6,0
O=C(Nc1nc2ccccc2s1)c1ccc(OCC2CCCO2)cc1 (stereo not drawn),2606,-6,1,0
Cc1ccc(C2Nc3ccc4ccccc4c3C3=C2C(=O)CC(C)(C)C3)o1 (stereo not drawn),21585*,1,-8,3
Cc1ccc(CNC(=O)C2CCCCC2C(=O)O)cc1 (stereo not drawn),21599*,1,-7,?
CCc1nc2oc3ccccc3c(=O)c2c(=O)n1Cc1ccccc1,3211,-2,-4,-1
O=C(Nc1ccc(Cl)cc1Cl)NC1CCN(S(=O)(=O)c2ccc(F)cc2)CC1,3565,-4,-2,1
Cn1c(=O)[nH]c(=O)c2c1nc(CN1CCN(c3ccc(F)cc3)CC1)n2CCc1ccccc1,8253,-28,-1,-4
O=C(COc1cccnc1[N+](=O)[O-])NCc1ccc(F)cc1,3695,-4,10,-2
O=C(O)CSc1nnc(C2COc3ccccc3O2)n1-c1ccccc1 (stereo not drawn),19815*,3,-2,1
COc1ccc(OC(=O)c2cccc(S(=O)(=O)N3CCCC3)c2)cc1,24453*,-5,-3,-5
COc1ccc(CNc2oc(C)nc2C#N)cc1,20862*,-4,1,?
COCCn1c(SCc2csc(-c3ccccc3)n2)nc2ccccc21,22786*,-6,-1,?
N#CC1=C(N)N(c2ncn[nH]2)C2=C(C(=O)CCC2)C1c1ccccc1 (stereo not drawn),4447,3,-5,0
COc1ccc(C2=NOC(C(=O)Nc3ccc(C)cc3)C2)cc1OC (stereo not drawn),21677*,3,3,2
CCOCCCN(C(=O)CNC(=O)c1ccco1)C(C(=O)NC1CCCC1)c1cccc(OC)c1 (stereo not drawn),3668,-18,10,-1
Cc1ccc(S(=O)(=O)N2CCOCC2)cc1C(=O)NCc1ccccc1CN1CCCC1,3964,4,-7,0
CC1(C)C(c2cccs2)=[N+]([O-])C2(CCCCC/C2=N\O)N1O (stereo not drawn),24784*,-4,-1,-2
Cc1cc(/C=C2/SC(=S)N(c3cccc(C(F)(F)F)c3)C2=O)c(C)n1-c1cccnc1,11089,84*,46*,53*
CCOC(=O)c1cccnc1SC(CC)C(=O)NCc1ccco1 (stereo not drawn),24254*,-2,0,-1
CCC(CC)C(=O)Nc1cccc(C(=O)Nc2ccc(S(=O)(=O)Nc3ccc(C)cc3)cc2)c1,22769*,-4,1,0
CC1=C(C(=O)Nc2ccccc2)C(c2ccco2)NC(=O)N1 (stereo not drawn),9478,5,-4,1
COc1ccc(Cl)c(NC(=O)Nc2c(C)n(-c3ccccc3)c(=O)n2C)c1,2185,-11,-2,0
Cc1snc(S(=O)(=O)Cc2c(Cl)cccc2Cl)c1C#N,25224*,-7,-1,-3
CC(=O)N(CCc1ccccc1)Cc1cc2cc(C)ccc2[nH]c1=O,4478,-23,-8,-3
SMILES,Autofluor counter,BoNT F protease,Anthrax LF prot,BoNT A protease
O=[N+]([O-])c1ccc(OCCO)c(P(=O)(c2ccccc2)c2ccccc2)c1,3318,?,15,4
CCOc1ccc(-c2nnn(CC(=O)NCc3ccco3)n2)cc1,19976*,-2,-2,?
N#Cc1c(=O)c2nc(NCc3ccccc3)ncc2n2ccccc12,23674*,0,3,0
O=C(C1CCN(S(=O)(=O)N2CCOCC2)CC1)N1CCC2(CC1)OCCO2,22049*,5,-2,2
Cc1nnsc1C(=O)N1CCC(CO)(Cc2ccccc2Cl)CC1,4201,5,-2,0
CCCc1nc2ccc(C)cn2c1Cc1ccsc1,4887,-26,5,0
COc1ccc(CCNC(=O)c2noc3c2CCCC3)cc1OC,21948*,0,2,2
O=C(O)CCCC(=O)Nc1cccc([N+](=O)[O-])c1,7559,1,-7,0
CC1(C)CC(=NOC(=O)c2ccccc2)CC(C)(C)N1,19903*,3,1,2
Cc1ccc(-c2csc3nnc(SCC(=O)Nc4nsc(-c5ccccc5)n4)n23)cc1,21990*,4,-1,?

# Screens (PubChem)
